This is an account of results in PubChem BioAssay AID1851 (National Center for Advancing Translational Sciences (NCATS), 2009).

For orientation: AC50 means the concentration at which the activity in the assay is half-maximal.

The campaign covered roughly 16,000 compounds. About 5,800 (36%) were called active. Roughly 23% stayed inconclusive and do not appear here. Calls come from the whole dose curve; as a rule, active = well fitted curve in the direction sought with a large enough effect; inconclusive = small, poorly fitted or top-dose-only effect, or effect the other way; inactive = no such curve, though single readings can be large or run the other way. This is one part of the list.
% is set by controls: 0 for no effect and ±100 for the full control effect.

In this experiment the target is Cytochrome P450 2C19 (Homo sapiens) (UniProt P33261). As to the kind of experiment: Cytochrome panel assay with activity outcomes. Particulars: recombinant CYP, pro-luciferin dealkylation, luminescence, p450-cyp2c19; series mostly up to 57.1 µM.
Cytochrome P450 2C19 (Homo sapiens), sequence (P33261 whole entry, looked up): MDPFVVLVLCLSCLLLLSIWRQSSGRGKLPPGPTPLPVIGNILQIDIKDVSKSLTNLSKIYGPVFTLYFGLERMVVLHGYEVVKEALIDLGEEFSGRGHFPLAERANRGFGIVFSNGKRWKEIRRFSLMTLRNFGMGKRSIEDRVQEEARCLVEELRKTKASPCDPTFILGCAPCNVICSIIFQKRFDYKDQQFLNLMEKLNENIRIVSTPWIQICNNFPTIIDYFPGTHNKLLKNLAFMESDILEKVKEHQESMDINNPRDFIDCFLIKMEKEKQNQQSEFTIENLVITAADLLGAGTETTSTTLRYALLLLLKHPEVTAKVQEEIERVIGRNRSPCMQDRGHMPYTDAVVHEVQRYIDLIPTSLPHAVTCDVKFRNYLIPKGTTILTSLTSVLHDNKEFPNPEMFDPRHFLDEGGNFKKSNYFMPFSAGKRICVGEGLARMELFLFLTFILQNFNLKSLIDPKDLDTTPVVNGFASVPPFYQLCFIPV
In the case of `Cc1noc(C)c1-c1nc(Nc2ccccc2)c2ccccc2n1`, the AC50 entry is “inactive”.
Turning to `CC(C)CO/N=C1/C[C@@H](O)[C@@H](O)[C@@H]2[C@@H]3C(=O)N([C@@H](C)c4ccccc4)C(=O)[C@H]3CC[C@@H]12`, the activity, negative = inhibition is 7.13% [at 11.4 µM] (inactive).
For the molecule `CCOC(=O)C1CCCN(C(=O)c2cc3nc(-c4ccc5c(c4)OCO5)cc(C(F)(F)F)n3n2)C1` (stereo not drawn), the AC50 is 14.1 µM (active).
Regarding `CC1(C)O[C@H]2C[C@@H]3[C@H]4CCC5=CC(=O)CC[C@@]5(C)[C@]4(F)[C@@H](O)C[C@@]3(C)[C@@]2(C(=O)CCl)O1`, the AC50 result is “inactive”.
For `C[C@@]1(C(NC(=O)c2cccs2)c2ccc(-c3ccccc3)cc2)C[C@H]1C1CCCCC1` (stereo partly drawn), the AC50 result is “inactive”.
Regarding `CSCC[C@H](NC(=O)c1nn(C)c(=O)c2ccccc12)c1nc2ccccc2[nH]1`, the AC50 was 14.1 µM (active).
Consider `COc1cc(C)ccc1OCCCOc1ccccc1Cl`, for which the AC50 is 1.12 µM (active).
With `N#Cc1ccc(CN2CC[C@@]3(CCCN(C(=O)c4cc(C(F)(F)F)cc(C(F)(F)F)c4)C3)C2)cc1`, the AC50 entry was “inactive”.
The same measure, in the same setting: as for `CC#C[C@]1(O)CC[C@H]2[C@@H]3CCC4=CC(=O)CCC4=C3[C@H](c3ccc(N(C)C)cc3)C[C@@]21C`, the figure is 7.94 µM (active).
With `CCOC(=O)c1cnn(-c2ccccc2)c1-n1cccc1C(=O)C(=O)Nc1ccccc1C(F)(F)F`, the AC50 is 7.94 µM (active).
Take `Cc1cc(NC(=O)NC(=O)c2ccc(F)cc2F)n[nH]1`: the concentration at half-maximal activity (AC50) was 11.2 µM (active).
For the molecule `COc1ccc(-c2ccc(/C=C3\C(=O)N(c4ccccc4)N=C3c3ccccc3)o2)c([N+](=O)[O-])c1`, the half-maximal activity concentration (AC50) was 2.51 µM (active).
Turning to `Oc1ccc(/C=N/NC(=S)NCc2ccco2)cc1`, the AC50 was 10 µM (active).
On to `CCOc1ccc(C2C(C(=O)O)c3ccccc3C(=O)N2CCN2CCOCC2)cc1` (stereo not drawn), for which the AC50 entry was “inactive”.
Consider `O=C(O)[C@@H](c1ccccc1)[C@@H](C(=O)O)c1ccccc1`, for which the activity, negative = inhibition was 8.57% [at 11.4 µM] (inactive).
Regarding `O=C(Cn1c(C(F)(F)F)nc2ccccc21)c1ccccc1`, the AC50 was 3.98 µM (active).
Consider `OCCNc1ncnc2c1ncn2[C@@H]1O[C@@H](CO)[C@H](O)[C@@H]1O`, for which the activity, negative = inhibition is 32.5% [at 11.4 µM] (inactive).
`Cc1ccccc1-n1nc2c(c1NC(=O)c1c(-c3ccccc3Cl)noc1C)CSC2`: the AC50 was 11.2 µM (active).
As for `COc1ccccc1CN1CC[C@@]2(CCCN(C(=O)c3cccn3C)C2)C1`, the AC50 result is “inactive”.
Same read-out and setting: the figure for `CCOC(=O)CN(C(=O)CCC(=O)Nc1cc(C)on1)C(C(=O)NC1CCCC1)c1cccnc1` (stereo not drawn) is 28.2 µM (active); for `COc1ccc(CNC(=O)CN(CC2CCCO2)C(=O)CNS(=O)(=O)c2ccccc2)cc1` (stereo not drawn) it is 14.1 µM (active).
In the case of `CCN(C1CCCCC1)S(=O)(=O)c1ccc(S(=O)(=O)NCc2ccncc2)cc1`, the AC50 was 1.58 µM (active).
Regarding `CCOc1cc(C#N)c(NC(=O)c2cccnc2)cc1OCC`, the AC50 entry is “inactive”.
As to `CNC[C@H](O)[C@H](O)[C@H](O)[C@H](O)CO`, the activity, negative = inhibition was 16.6% [at 25.6 µM] (inactive).
For the molecule `O=C(Cn1c(-c2cscn2)nc2ccccc21)Nc1cc(F)ccc1F`, the AC50 was 3.16 µM (active).
On the same count and under the same terms, the entry for `CC(=O)OCCNC(=O)c1cccnc1` is “inactive”.
`C[N+]1(CCOc2ccc([N+](=O)[O-])cc2)CCOCC1`: the AC50 result is “inactive”.
Consider `NS(=O)(=O)c1cc(C(=O)O)cc(N2CCCC2)c1Oc1ccccc1`, for which the AC50 entry is “inactive”.
As for `C=CCN1C(=NC(=O)CC)SC2CS(=O)(=O)CC21` (stereo not drawn), the AC50 entry was “inactive”.
Take `Cn1c(=O)c2[nH]c(COCc3nc4c([nH]3)c(=O)n(C)c(=O)n4C)nc2n(C)c1=O`: the activity, negative = inhibition is 25.6% [at 11.4 µM] (inactive).
On to `CCN(CC)C(=O)C(=O)N/N=C/c1cccc(Br)c1`, for which the half-maximal activity concentration (AC50) is 22.4 µM (active).
Same read-out and setting: as for `O=c1onc2cnc3ccccc3n12`, the entry is “inactive”.
Regarding `Cn1cccc1C(=O)N1CCC2(CCN(Cc3nccs3)CC2)CC1`, the AC50 entry was “inactive”.
Regarding `COc1cccc(-c2csc(N3CCN(C(=S)Nc4ccccc4)CC3)n2)c1`, the AC50 is 1.78 µM (active).
Turning to `CC(=O)N1N=C(c2cccc([N+](=O)[O-])c2)OC1c1ccc(Cl)cc1Cl` (stereo not drawn), the AC50 was 0.447 µM (active).
Consider `O=C(O)C1(Nc2ccc(Cl)cc2)CCCC1`, for which the activity, negative = inhibition is 25.8% [at 11.4 µM] (inactive).
As to `CC(C)(CC(=O)N1CCN(c2ccc(Cl)cc2)CC1)CC1=NS(=O)(=O)c2ccccc2N1`, the concentration at half-maximal activity (AC50) is 7.94 µM (active).
Regarding `Cn1cccc1C(=O)C(=O)Nc1cccc(Cl)c1Cl`, the AC50 was 3.16 µM (active).
Consider `COc1ccc(C(=O)[C@H](Br)[C@H](Br)C(=O)O)cc1`, for which the activity, negative = inhibition is -1.07% [at 11.4 µM] (inactive).
As for `Cc1cnc(CNc2ccnc(-c3ccc(N(C)C)cc3)n2)cn1`, the AC50 entry was “inactive”.
The same measure, in the same setting: as for `COc1cccc(OC)c1/C(O)=C(\C#N)c1nc2ccccc2[nH]1`, the figure is 7.08 µM (active); as for `CCc1ccc(OCC(=O)Nc2ccc(-c3nc4ccccc4o3)c(O)c2)cc1`, “inactive”.
As to `CC(=O)NCCNc1ncncc1-c1ccccc1C(F)(F)F`, the AC50 entry is “inactive”.
On to `COc1cc(OC)c(NC(=S)Nc2cccc(C(C)=O)c2)cc1Cl`, for which the AC50 was 3.16 µM (active).
In the case of `CC(=O)Oc1ccc2ccccc2c1C(NC(=O)Cc1ccccc1)c1ccc(Cl)cc1` (stereo not drawn), the AC50 is 1.26 µM (active).
As for `Cc1nnc(SCC(=O)N2CC(=O)Nc3ccccc32)n1Cc1ccccc1`, the AC50 result is “inactive”.
As to `CN(C)CCCn1c2ccccc2c2cnccc21`, the activity, negative = inhibition is 26.7% [at 11.4 µM] (inactive).
Turning to `O=C(CCCCn1c(=S)[nH]c2ccsc2c1=O)NCc1ccco1`, the AC50 is 14.1 µM (active).
Regarding `O=C1CCC(c2ccccc2)=NN1c1nc2ccccc2s1`, the activity, negative = inhibition was 6.12% [at 11.4 µM] (inactive).
For `O=C(Cc1ccc(-n2c(=O)[nH]c3ccccc3c2=O)cc1)N1CCN(c2cccc(Cl)c2)CC1`, the AC50 was 8.91 µM (active).
On to `CC(=O)c1ccc(OC(=O)C2c3ccccc3Oc3ccccc32)cc1`, for which the AC50 was 25.1 µM (active).
The same measure, in the same setting: the entry for `COC(=O)N/N=C\C=C\c1ccc2c(c1)OCO2` is “inactive”; for `Cc1cc(C)n(C(=O)c2cc3ccccc3c(=O)o2)n1` it is 1.58 µM (active); for `C=C(C)C(=O)N1CC2(CC(c3cccc(NC(=O)c4ccccc4)c3)=NO2)C[C@@H]1C(N)=O` (stereo partly drawn) it is “inactive”.
For `COc1ccc(-n2cnc3sc(-c4ccccc4)cc3c2=O)cc1`, the AC50 is 14.1 µM (active).
With `C[C@H](NC(=O)c1ccc(Cl)c(Cl)c1)c1ccc(-c2ccccc2)cc1`, the AC50 was 1.26 µM (active).
Still for that read-out and setting: as for `O=[N+]([O-])c1ccc(Cl)c(/C=N/N2CCN(Cc3ccccc3Cl)CC2)c1`, the figure is 3.98 µM (active).
Still for that read-out and setting: as for `O=C(CN1C(=O)C2C3C=CC(C3)C2C1=O)Nc1ccc2c(c1)OCCO2` (stereo not drawn), the entry is “inactive”; as for `O=C(CCl)Nc1ccc(Oc2cnc3ccccc3n2)cc1`, 5.01 µM (active); as for `O=C(O)c1cccc(N2CCCC2=O)c1`, 31.6 µM (active).
As for `COc1ccc2[nH]cc(CCNc3ncncc3-c3ccccc3Cl)c2c1`, the AC50 was 0.0631 µM (active).
As for `C=C[C@@]1(C)CC(=O)[C@@]2(O)[C@@]3(C)[C@H](O)CCC(C)(C)[C@@H]3[C@H](O)[C@H](OC(C)=O)[C@]2(C)O1`, the AC50 result is “inactive”.
Take `CCOC(=O)CSc1ncc(OC)c(Sc2ccc(Cl)cc2)n1`: the AC50 was 1.78 µM (active).
On the same count and under the same terms, as for `Cc1ccc(C(=O)COC(=O)CNC(=O)C(c2ccccc2)c2ccccc2)cc1[N+](=O)[O-]`, the figure is 5.01 µM (active); as for `O=C(O)[C@@H]1[C@@H]2C[C@H]3c4[nH]c5ccccc5c4CCN3C[C@@H]2CC[C@@H]1O`, “inactive”.
For `COc1ccc(C2=Nc3cccc4cccc(c34)N2)cc1`, the AC50 entry is “inactive”.
With `NNC(=O)[C@@H](O)[C@H](O)[C@H](O)CO`, the activity, negative = inhibition is 16% [at 11.4 µM] (inactive).
Regarding `COC(=O)N1CCC2(CCN(C(=O)Nc3ccc(OC)cc3)CC2)CC1`, the AC50 result is “inactive”.
Turning to `O=C(c1cc(C(F)(F)F)cc(C(F)(F)F)c1)N1CCC[C@@]2(CCN(Cc3ccncc3)C2)C1`, the AC50 was 0.2 µM (active).
As for `CCOC(=O)c1cc(-c2ccccc2)sc1NC(=O)c1ccc(OC)cc1`, the AC50 was 7.94 µM (active).
For `COC(=O)C/C=C1\c2ccccc2[C@H](OC)[C@H]1C`, the activity, negative = inhibition is 23.9% [at 11.4 µM] (inactive).
Take `COC(=O)c1cc(-c2ccccc2)sc1NC(=O)CN1C(=O)c2ccccc2C1=O`: the AC50 is 7.08 µM (active).
On the same count and under the same terms, as for `CCCSC1=C(C#N)C(c2cccnc2)C(C(=O)OCC)=C(c2ccccc2)N1` (stereo not drawn), the figure is 14.1 µM (active).
Turning to `Cc1ccc(SCCNC(=S)Nc2ccc(C)c(C)c2)cc1`, the AC50 was 3.16 µM (active).
Consider `C=CC1=C(C)C2=Cc3c(C=C)c(C)c4[n]3[Sn+2][n]3c(c(C)c(CCC(=O)O)c3=CC3=NC(=C4)C(C)=C3CCC(=O)O)=CC1=N2`, for which the AC50 result was “inactive”.
`NC1(C(=O)O)C[C@H](C(=O)O)[C@H](C(=O)O)C1` (stereo partly drawn): the AC50 was 0.398 µM (active).
`NCCCC(=O)O`: the AC50 result is “inactive”.
Same read-out and setting: as for `Cc1cc2c(cc1C)-c1nnc(-c3ccc4ccccc4n3)n1C(C)(C)C2`, the entry is “inactive”; as for `N#Cc1cccc(-c2cncnc2NCc2cccnc2)c1`, 3.98 µM (active); as for `Nc1nc(Cl)nc2c1ncn2[C@@H]1O[C@@H](COP(=O)(O)OP(=O)(O)OP(=O)(O)O)[C@@H](O)[C@H]1O`, “inactive”.
In the case of `Cc1c(-c2ccccc2)oc2c(C(=O)OCCN3CCCCC3)cccc2c1=O`, the activity, negative = inhibition was 16.9% [at 25.6 µM] (inactive).
Take `Cc1ccccc1CSc1nnc(-c2cccs2)n1Cc1ccco1`: the AC50 is 1.41 µM (active).
On to `O=C(O)c1cc(N=Cc2ccccc2O)cc(C(=O)O)c1`, for which the activity, negative = inhibition is 8.41% [at 11.4 µM] (inactive).
Take `C[C@H](C(=O)O)c1cccc(Oc2ccccc2)c1`: the activity, negative = inhibition is 6.23% [at 25.6 µM] (inactive).
Take `Cc1ccccc1NC(=S)NC(=O)c1cc(-c2ccccc2)nc2ccccc12`: the AC50 is 2.82 µM (active).
Take `CN(C)CCCN1CCC2(CCC(C(C)(C)C)CC2)CC1`: the activity, negative = inhibition was 40.8% [at 11.4 µM] (inactive).
In the case of `COc1ccc(C(=O)N2CCC3(CCCN(CC(C)C)C3)CC2)cc1`, the AC50 result is “inactive”.
As for `COC(=O)COc1ccc(/C=C2/SC(=O)N(CC(=O)N3CCCC3)C2=O)cc1Br`, the AC50 entry was “inactive”.
In the case of `CCOc1cc(/C=N/NC(=O)COc2cccc(C)c2)ccc1OC(=O)c1cccs1`, the AC50 was 8.91 µM (active).
For `COc1ccc(C(O)c2nccn2Cc2ccccc2)cc1` (stereo not drawn), the AC50 was 5.01 µM (active).
Consider `COc1ccc(NC(=O)N2CC3(CCN(C(=O)c4ccc(OC)cc4)CC3)C2)cc1`, for which the AC50 result was “inactive”.
Regarding `CCOC(=O)c1c(CC(C)C)csc1NC=O`, the AC50 was 14.1 µM (active).
As to `Cc1c(Cl)c([N+](=O)[O-])nn1Cc1ccc(C(=O)N/N=C\c2cc(Cl)ccc2O)o1`, the AC50 is 1.78 µM (active).
